These results are taken from PubChem BioAssay (Tox21).

SMILES strings stand for the structures. Inconclusive results are not listed. Where a call stands in place of a potency, no number is given. Activity calls are given as the source filed them. Calls come from the whole dose curve.

The test in a line: cAMP Responsive Elements (CRE) small molecule agonists, cell-based qHTS assay (AID 1963590). The following applies: CRE-bla HEK293T, beta-lactamase FRET ratio, 3 h; series mostly up to 92.4 µM. From the text:
U.S. Tox21 Program National Center for Advancing Translational Sciences [NCATS] Division of Preclinical Innovation [DPI] U.S. Environmental Protection Agency [EPA] National Institutes of Environmental Health Sciences [NIEHS] National Toxicology Program [NTP] U.S. Food and Drug Administration [FDA] Tox21 Assay Overview: CREB (cyclic-AMP Responsive Element Binding Protein) is a cellular transcription factor. It binds to certain DNA sequences called cAMP Responsive Elements (CRE) and regulates the transcription of the genes. […] This cell line can be used to find agonists/antagonists of the cyclic AMP signaling pathway. The activation of the report gene under culture conditions can be detected by fluorescence intensity. This cell line has been used to screen the Tox21 10K compound library to identify agonists that induce oxidative stress.
Tox21 Assay Protocol Summary: CRE-bla Hek 293T cells were suspended in assay medium (DMEM containing 10% dialyzed FBS, 0.1 mM NEAA, 1 mM sodium pyruvate and 25 mM HEPES) and dispensed at 2,000 cells/5 uL /well into 1536-well black wall/clear bottom plates using a Multidrop Combi (ThermoFisher Scientific, Waltham, MA) dispenser. After the assay plates were incubated at 37 C/5% CO2 for 18 hrs, 23 nL of compounds dissolved in DMSO, positive controls or DMSO only was transferred to the assay plate by a pintool workstation (Kalypsys, San Diego, CA). After the plates were incubated at 37 C/5% CO2 for 3 hrs, 1 uL of LiveBLAzer B/G FRET substrate (Invitrogen, Carlsbad, CA) was added to each well using Bioraptr Flying Reagent Dispenser (FRD, Aurora Discovery, San Diego, CA). The plates were incubated at room temperature for 2 h.
(In qHTS, concentration-response curves come from the screen itself.)
As to `CCc1cccc(CC)c1`, the Potency entry is “inactive”. The result for `O=C(O)c1ccc[n+]([O-])c1` reads “inactive”. For the molecule `COc1cccc([C@H](O)C2CCN(CCc3ccc(F)cc3)CC2)c1OC`, the Potency result was “inactive”. `FC(F)(F)C(F)(F)C(F)(F)C(F)(F)CCI`: the Potency result was “inactive”.

As for `Nc1ccc(C(=O)NCC(=O)O)cc1`, the Potency result was “inactive”. Regarding `CN(C)CCCOC1(Cc2ccccc2)CCCCCC1`, the Potency result is “inactive”.

Take `OC[C@@H](O)[C@H](O)[C@@H](O)[C@@H](O)CO`: the Potency entry was “inactive”. For the molecule `CCCCCCCCCCCCSC`, the Potency result is “inactive”. Consider `Cc1ccc2nc(N)[nH]c(=O)c2c1Sc1ccncc1`, for which the Potency entry was “inactive”. Consider `CCCCCCCCCCCCN1CCOCC1`, for which the Potency result was “inactive”. Take `CC(C)C(=O)OCc1cccc(OC(=O)[C@@H]2N3C(=O)[C@@H](NC(=O)Cc4ccccc4)[C@H]3SC2(C)C)c1`: the Potency entry is “inactive”.

`CCC(C)(CCCC(C)C)OC(C)=O` (stereo not given): the Potency result was “inactive”. Turning to `O=C(Nc1ccccc1)Nc1ccccc1`, the Potency entry is “inactive”. Regarding `CCCCCCCCCC[N+](C)(C)[O-]`, the Potency entry is “inactive”. As for `O=C1OCCN1/N=C/c1ccc([N+](=O)[O-])o1`, the Potency result was “inactive”.

As for `CCCCCCCCCCCCCCC1CO1` (stereo not given), the Potency entry was “inactive”. As to `CC(=O)CC(c1ccc([N+](=O)[O-])cc1)c1c(O)c2ccccc2oc1=O` (stereo not given), the Potency result was “inactive”. The result for `Oc1cccc2[nH]ccc12` reads “inactive”; that for `CCCCCCCCCCOS(=O)(=O)O`, “inactive”. Take `CC(=O)Nc1ccc(N)cc1`: the Potency result is “inactive”. As to `CCn1ccnc1CC1COc2ccccc2O1` (stereo not given), the Potency entry was “inactive”. As for `C=CC1CO1` (stereo not given), the Potency entry was “inactive”. Turning to `CCCCCCCCCCCCCCCC(=O)OC[C@H](O)[C@H]1OC(=O)C(O)=C1O`, the Potency entry was “inactive”. For `CCN(CC)C(=O)N1CCN(C)CC1`, the Potency result is “inactive”. In the case of `CC(C)(C)C(=O)O`, the Potency result was “inactive”. As for `COC(C)(C)CCCC(C)CC=O` (stereo not given), the Potency result is “inactive”. With `CC(C)(C)c1cc(CCC(=O)OCCSCCOC(=O)CCc2cc(C(C)(C)C)c(O)c(C(C)(C)C)c2)cc(C(C)(C)C)c1O`, the Potency result is “inactive”. In the case of `CC1=CC(=O)CC(C)(C)C1(O)/C=C/C(C)=C\C(=O)O` (stereo not given), the Potency entry was “inactive”.

Consider `CCC(O)C(C)(C)C` (stereo not given), for which the Potency result is “inactive”. On to `Cc1c(N)cccc1[N+](=O)[O-]`, for which the Potency entry was “inactive”. On to `ICCc1ccccc1`, for which the Potency result is “inactive”. In the case of `CC(C)(C)NCC(O)COc1ccc(NC(=O)NC2CCCCC2)cc1` (stereo not given), the Potency result is “inactive”.

As to `Cc1nc2ccc(Cl)cc2[nH]1`, the Potency result is “inactive”. On to `Nc1cc([N+](=O)[O-])cc(Cl)c1O`, for which the Potency result was “inactive”. As to `CC(C)(O)C(=O)c1ccccc1`, the Potency result is “inactive”.

In the case of `CC1(C)S[C@@H]2[C@H](N=CN3CCCCCC3)C(=O)N2[C@H]1C(=O)O`, the Potency result was “inactive”.

On to `Cc1cc(NC(=O)C2=C(O)c3ccccc3S(=O)(=O)N2C)no1`, for which the Potency entry was “inactive”. For `O=C(NCCN1CCOCC1)c1ccc(Cl)cc1`, the Potency result is “inactive”.

Take `Cc1ccc(Cl)c(OCC(O)CNC(C)(C)C)c1` (stereo not given): the Potency result is “inactive”. The result for `CC(=O)OC1CCC(C(C)(C)C)CC1` (stereo not given) reads “inactive”.
